Screening data from PubChem.
TDP1 cell noCPT – qHTS for Inhibitors of human tyrosyl-DNA phosphodiesterase 1 (TDP1): qHTS in cells in absence of CPT. DT40 Tdp1-/- hTDP1 cells, no CPT, ATP luminescence, 48 h. Potency, µM (titrated, usually from 46.2 µM), for the others: at the top dose activity change, negative = growth inhibition, most hits filed as inhibitors. actives 15% (n = 420,000). AID 686978, 2013; further: on the % scale 0 is the no-effect control and ±100 the full control effect; nearly all actives have a fitted effect of over 55% in size
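Cells were dispensed at 400 per well, compounds added by pin tool, plates incubated ≥48 hr at 37 °C, then CellTiter-Glo added for 30 min at room temperature before luminescence reading. Line: DT40 Tdp1-/- complemented with hTDP1; camptothecin omitted.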
DT40 TDP1 CPT – qHTS for Inhibitors of human tyrosyl-DNA phosphodiesterase 1 (TDP1): qHTS in cells in presence of CPT; chicken DT40 Tdp1-/-;hTDP1 cells + 20 nM CPT, ATP luminescence, 48 h; Potency, µM (highest dose often 46.2 µM), without a hit: at the highest dose activity change, negative = growth inhibition, usual class: inhibitors; actives 12% (n = 420,000); AID 686979, 2013; further: on the % scale 0 is the no-effect control and ±100 the full control effect; nearly all actives have a fitted effect of over 55% in size
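Cell growth measured by CellTiter-Glo luminescence after a minimum 48 h, 37 C compound exposure with 20 nM CPT in Tdp1-knockout DT40 cells stably expressing hTDP1, seeded 400/well; qHTS titration format.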
ClpP mod – qHTS Assay for Activators of ClpP; actives 1.9% (n = 340,000); purified B. subtilis ClpP, FRET peptide cleavage, 20 min; ATP-dependent Clp protease proteolytic subunit (Bacillus subtilis (strain 168)), P80244; AID 651965, 2013; Potency, µM (top dose mostly 57.5 µM), for inactives: at the highest dose activity change, negative = active; active means well fitted falling curve with a large enough effect; inconclusive means small, poorly fitted or top-dose-only effect; inactive means no such curve, though single readings can be large or run the other way; further: the source files actives as falling curves though it sought activators and does not explain the sign; nearly all actives have a fitted effect of over 65% in size
Target sequence (P80244 whole entry, looked up): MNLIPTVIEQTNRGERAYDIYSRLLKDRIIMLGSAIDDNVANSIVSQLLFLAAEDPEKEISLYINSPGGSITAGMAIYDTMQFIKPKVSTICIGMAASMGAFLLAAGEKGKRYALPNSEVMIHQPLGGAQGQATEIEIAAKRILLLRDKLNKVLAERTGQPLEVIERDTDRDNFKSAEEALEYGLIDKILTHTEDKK
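Purified B. subtilis ClpP, 10 microg/mL final in Tris/HCl pH8 with KCl, BSA, glycerol and Tween-20, cleaved an Abz/nitrotyrosine-quenched decapeptide. Fluorescence (ex 320, em 430) was read at 0 and 20 min at room temperature. Delta was normalized to 5.8 microM ADEP and DMSO/no-enzyme controls.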
TDP1 block – qHTS Assay for Inhibitors of Tyrosyl-DNA Phosphodiesterase (TDP1); Tyrosyl-DNA phosphodiesterase 1 (Homo sapiens), Q9NUW8; recombinant TDP1, AlphaScreen DNA substrate cleavage; Potency, µM (series often up to 130 µM), for inactives: at the highest dose activity change, negative = inhibition, actives largely listed as inhibitors; actives 0.28% (n = 350,000); AID 485290, 2010; further: on the % scale 0 is the no-effect control and ±100 the full control effect; nearly all actives have a fitted effect of over 40% in size
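Recombinant E. coli-expressed Tdp1 (1 nM) preincubated with compound 15 min at RT, then 5'-biotin/3'-phosphotyrosine-FITC DNA substrate (15 nM) added for 5 min. AlphaScreen beads (10 ug/ml) added, 10 min RT; tyrosine-FITC cleavage read as signal loss.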
* hit, by the source's call; ? = inconclusive; nt = not tested or not shown. Compounds with a hit are over-represented: about 17% of the library has one in this group of screens. Unless noted, the call rests on the fitted dose curve; in most records, active means well fitted curve in the direction sought with a large enough effect; inconclusive means small, poorly fitted or top-dose-only effect, or another doubt; inactive means no such curve, though single readings can be large; an effect the other way counts as inactive or inconclusive. Potency means the concentration at half of the fitted maximal effect.

SMILES	TDP1 cell noCPT	DT40 TDP1 CPT	ClpP mod	TDP1 block
CCC(=O)O[C@]1(C(=O)CCl)[C@@H](C)C[C@H]2[C@@H]3C[C@H](F)C4=CC(=O)C=C[C@]4(C)[C@@]3(F)[C@@H](O)C[C@@]21C	19µM*	?	nt	nt
Cc1c(C(=O)Nc2cccc(C(F)(F)F)c2)oc2ccc(S(=O)(=O)N3CCOCC3)cc12	-26%	-13%	95%	-1%
Cc1ccc(Cl)c(OCCN2CCc3ccccc3C2)c1	23µM*	?	-4%	5%
CCOC(=O)CN1C(=O)C(CC)Oc2ccccc21 (stereo not drawn)	-18%	-2%	0%	3%
COc1ccc(/C=N/NC(=O)c2[nH]c3ccc(Br)cc3c2-c2ccccc2)cc1	0.92µM*	0.82µM*	nt	8%
Cc1ccccc1NC(=O)CSc1nnc(-c2ccccc2)n1-c1ccccc1	?	-75%	0%	0%
CCCc1c(-c2ccc(Cl)cc2)ncn1Cc1ccccc1OC	21µM*	12µM*	-1%	nt
O=CNc1cc(-c2ccsc2)cn2c(-c3ccccc3)cnc12	21µM*	16µM*	-12%	nt
CCOC(=O)C1CCN(C(=O)COC(=O)c2ccc([N+](=O)[O-])o2)CC1	-9%	?	1%	nt
C/C(=N\NC(=S)NCc1ccccc1)c1ccc2c(c1)OCCO2	23µM*	16µM*	-5%	5%
CCc1ccc(NC(=O)C2CCN(S(=O)(=O)c3ccc4c(c3)N(C(C)=O)CCO4)CC2)cc1	18µM*	-28%	-2%	7%
Cc1nc2cccnc2n1-c1cccc(C(=O)N2CCN(c3cccc(Cl)c3)CC2)c1	4.6µM*	4.1µM*	1%	6%
Nc1ncnc2c1ncn2[C@@H]1O[C@H](CO)[C@@H](O)[C@H]1O	-28%	-11%	0%	0%
CCNC(=O)c1nn(-c2ccccc2C)nc1CO	-1%	11%	-4%	2%
O=C(COc1cccc(C(F)(F)F)c1)Nc1cccc(S(=O)(=O)NC2=NCCCCC2)c1	26µM*	23µM*	3%	nt
CCn1c(CC2C(=O)Nc3ccccc32)nc2ccccc2c1=O (stereo not drawn)	?	-12%	-2%	5%
Cc1nc(NCCc2ccc(O)cc2)c2nnn(Cc3ccccc3)c2n1	15µM*	?	nt	nt
C[C@@H]1CN([C@H](C)CO)C(=O)CCCn2nncc2CO[C@H]1CN(C)Cc1ccccc1C(F)(F)F	21µM*	15µM*	3%	nt
Cc1ccc(O)c(C(=O)CC(=O)c2ccc(Cl)cc2)c1	5.8µM*	7.3µM*	-3%	nt
O=C(Nc1nc(Nc2cc(F)cc(F)c2)nc(NC2CCCC2)n1)OCc1ccccc1	nt	nt	nt	1%
Cc1cc(C(=O)C(=O)N(C)C)c(C)n1-c1ccc([N+](=O)[O-])cc1	-25%	-20%	1%	2%
COc1ccc(NC(=O)c2sc3nc(-c4ccc(OC)cc4)cc(C(F)(F)F)c3c2N)cc1	1.8µM*	2.9µM*	-12%	-1%
COc1ccc(NC(=O)C2(C)CCCN2C(=O)C(C)C)cc1OC (stereo not drawn)	-2%	-13%	-2%	nt
COc1ccccc1C(=O)Nc1nnc(SCc2cc(=O)n3ccc(C)cc3n2)s1	1%	0%	-26%	8%
O=C(Nc1ccnn1C1CCN(CCCc2ccccc2)CC1)c1cccc(F)c1	-4%	?	1%	3%
SMILES	TDP1 cell noCPT	DT40 TDP1 CPT	ClpP mod	TDP1 block
CCCn1c(N)c(N(CCOC)C(=O)CSc2c(Cl)cccc2Cl)c(=O)[nH]c1=O	19%	-11%	-1%	0%
CC(C)c1ccc(NC(=O)Nc2nc(C(N)C3CCCCC3)cs2)cc1 (stereo not drawn)	?	?	0%	nt
CCCC(=O)Nc1ccc(NC(=S)NC(=O)c2ccccc2[N+](=O)[O-])cc1	29µM*	?	-5%	1%
COc1ccc(-c2nc(N3CCN(S(=O)(=O)c4ccccc4)CC3)c3ccccc3n2)cc1	nt	nt	nt	2%
CC(=O)c1cccc(OCc2cc(C(=O)N3CC4C[C@@H]5CC3C[C@H](C4)C5)no2)c1	1.5µM*	2.6µM*	-1%	5%
O=C(CSC1=NC2(CCCCCC2)N=C1c1ccccc1)Nc1ccc2c(c1)OCCO2	?	?	-3%	0%
CN1C(=O)/C(=C2/C=Cc3ccccc3N2CCCS(=O)(=O)O)SC1=S	1%	-1%	22µM*	9%
Cc1cccc(NC(=O)C2CCCN(c3cnccn3)C2)c1 (stereo not drawn)	-29%	-2%	-15%	0%
CC1CN(C(=S)NC(=O)c2cccc([N+](=O)[O-])c2)CC(C)O1 (stereo not drawn)	16µM*	?	-5%	4%
